Assay outcomes deposited in PubChem by The Scripps Research Institute Molecular Screening Center.
An excerpt weighted towards active compounds, which were near 4.1% of everything screened.
ssDAF12 agonist – S. stercoralis DAF-12 activation, primary screen | hit rate 1% among 370,000 | activation, % at 6.8 µM | HEK293 ssDAF-12/GRIP1 lit1-tk-luc reporter, luminescence; % of 3 µM dafachronic acid response;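 active means activation above the mean over all tested compounds plus 3 SD, cut at about 0.9% in these data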
DAX1 inh-1 – inhibits human nuclear receptor DAX1; inhibition, % at 6.75 µM; HEK293 Gal4-DAX1 luciferase reporter, luminescence; P51843; hit rate 0.99% among 340,000;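 active means inhibition above the mean over all tested compounds plus 3 SD, cut at about 4.2% in these data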;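 further: inhibition shows as a rise in luminescence from relieved DAX1 repression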
Target sequence (P51843 207-470 limits assumed): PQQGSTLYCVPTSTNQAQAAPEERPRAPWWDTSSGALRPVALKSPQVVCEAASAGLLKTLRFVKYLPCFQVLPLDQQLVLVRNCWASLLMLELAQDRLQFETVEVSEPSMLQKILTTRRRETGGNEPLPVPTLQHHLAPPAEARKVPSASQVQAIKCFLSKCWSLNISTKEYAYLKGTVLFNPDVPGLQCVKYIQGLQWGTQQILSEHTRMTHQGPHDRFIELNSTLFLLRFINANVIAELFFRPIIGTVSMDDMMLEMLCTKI
hcDAF12 agonist – activators of H. contortus DAF-12 nuclear receptor; hit rate 1.4% among 370,000; activation, % at 6.8 µM; HEK293 hcDAF-12 lit1-tk-luc reporter, luminescence; 0% DMSO, 100% Δ7-dafachronic acid;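 active means activation above the mean of all tested compounds plus 3 SD, cut at about 5.5% in these data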
DAX1 inh-2 – DAX1 (NR0B1) inhibition, primary screen | AID 652010 | inhibition, % at 6.8 µM | HEK293T StAR-luciferase reporter, SF-1/DAX-1 repression relief | hit rate 1.1% among 370,000;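 active means inhibition above the mean over all tested compounds plus 3 SD, cut at about 3.6% in these data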;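 further: higher inhibition means more luminescence from relief of DAX-1 repression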
hgDAF-12 ag – agonists of H. glycines DAF-12 nuclear receptor. HEK293 GAL4-hgDAF12 UAS-luciferase reporter, agonist luminescence; normalized to butyrate control. activation, % at 6.8 µM. hit rate 1.8% among 370,000;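 active means activation above a cutoff set at the mean of all screened compounds plus 3 SD, cut at about 10% in these data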
Each line names hits and unclear results; the compound was inactive in the other large screens.

Cc1scc(C(=O)N/N=C/c2ccco2)c1C	none
O=C(NCC(c1ccccc1)c1ccccc1)[C@H](Cc1c[nH]c2ccccc12)NC1(C(=O)NC2CCCCC2)CCC1	none (no result: DAX1 inh-1, DAX1 inh-2)
C[C@@H]1COc2cccc(N3CCC[C@@H]3CO)c2S(=O)(=O)N1	none (no result: DAX1 inh-1)
O=C1NC(c2ccc(Br)cc2)c2c(-c3ccccc3)n[nH]c21 (centres undefined)	none (no result: DAX1 inh-1)
COC(=O)c1ccc(N2C(c3cc(OC)cc(OC)c3)=Cc3ccc(-c4cccnc4)cc3C2CC(=O)C2CC2)cc1 (centres undefined)	none (no result: DAX1 inh-1)
COc1cccc(/C=C2\Oc3ccc(O)cc3C2=O)c1O	ssDAF12 agonist 1.8, hcDAF12 agonist 6.0, DAX1 inh-2 4.0
CN(C(=S)NC(=O)c1ccc(Cl)cc1)C1CCCCC1	none
COC(=O)c1nnn(-c2nonc2N)c1CN1CCCC1	DAX1 inh-1 4.4
CCC(=O)NC(Nc1c(C)n(C)n(-c2ccccc2)c1=O)C(Cl)(Cl)Cl (centres undefined)	none
O=C1NC(=S)CN1c1ccccc1	DAX1 inh-1 5.6
C(/C=C\c1ccco1)=NN1CCN(Cc2cccc3ccccc23)CC1	none (no result: DAX1 inh-1)
COc1cc(NC(=O)c2csc3c2CCCC3)ncn1	hgDAF-12 ag 12
COC(=O)Cc1ccc(NC(=S)N2CCCC(CO)C2)cc1 (centres undefined)	hgDAF-12 ag 10.5
O=C(Nc1ccccc1O)c1nc(Cl)ccc1Cl	ssDAF12 agonist 2.5, hcDAF12 agonist 5.9
COC(=O)C1(C(=O)OC)C2CCCCC2N(S(=O)(=O)c2ccc(C)cc2)[C@@H]1CC(C)=O (some centres undefined)	none (no result: DAX1 inh-1)
O=C(NC1CCOc2ccccc21)c1ccccn1 (centres undefined)	hcDAF12 agonist 5.8
CCOC(=O)[C@@]12CCCC3=C1N(CCC3)C(=O)[C@H]2CC(=O)N1CCCCC1	none (no result: DAX1 inh-1)
O=C(Nc1nc(-c2ccccc2)cs1)NC1CCCCC1	none
CC(=O)c1ccc(NS(=O)(=O)c2cccc(C)c2)cc1	hgDAF-12 ag 11.9
COc1cc(/C=N/NC(=O)c2ccoc2C)cc(OC)c1OC	none
N#Cc1ccccc1Sc1ccccc1C(=O)NCC(c1ccco1)N1CCCCC1 (centres undefined)	none
O=C(/C=C(\Nc1ccc(F)cc1)c1ccccc1)c1ccccc1	hgDAF-12 ag 10.7 (no result: DAX1 inh-1)
CCOc1ccc(-n2c(SCC(=O)Nc3ccc(S(=O)(=O)Nc4nccs4)cc3)nnc2-c2ccccc2)cc1	none (no result: DAX1 inh-1)
Cc1cccc2cc(CN(Cc3ccccc3)C(=S)NCCCN(C)C)c(=O)[nH]c12	DAX1 inh-1 5.4
CSC(=Cc1ccc(C(=O)c2ccc(C)cc2)n1C)S(C)=O (centres undefined)	none (no result: DAX1 inh-1)
COc1ccc(Cc2c(-c3ccc(C)cc3)nc3c(C)cc(Br)cn23)c(C)c1	ssDAF12 agonist 1.1 (no result: DAX1 inh-1)
C[C@H]1[C@H](NC(=O)c2ccc(Cl)c(C(F)(F)F)c2)CC[C@@]23CCCN2C(=O)CCC[C@@H]13	none (no result: DAX1 inh-1, DAX1 inh-2)
CC(C)=CCCC1=CC[C@H]2[C@@H](C1)C(C(C)C)=CC(=O)[C@@]2(C)O	none (no result: DAX1 inh-1)
CC1CC(O)C(C)CN1 (centres undefined)	DAX1 inh-1 5.4
Cc1ccc(-n2nc(C)c3c(C)cc(=O)[nH]c32)cc1	ssDAF12 agonist 3.5
C=CCN=C1NC(CCc2ccccc2)C(C(=O)OC)=C(C)N1Cc1cccc(C(F)(F)F)c1 (centres undefined)	ssDAF12 agonist 1.5 (no result: DAX1 inh-1)
COc1ccc(/C=N/OC/C(O)=C(\C#N)c2nc3ccccc3[nH]2)cc1OC	none
CCCCCCCCN1C(=O)[C@@H](CC(=O)NCc2ccc(C)o2)C[C@@]2(C(=O)OC)C1=C[C@H](C1CCCC1)O[C@@H]2C	none (no result: DAX1 inh-1)
Cc1ccc(C(=O)N2c3ccccc3N=C(c3ccccc3)C2C(=O)NC(C)C)cc1 (centres undefined)	ssDAF12 agonist 1.0 (no result: DAX1 inh-1)
Oc1ccc2[nH]cc(-c3cccs3)c2c1-c1ccccc1	none (no result: DAX1 inh-1)
O=S(=O)(c1ccccc1)c1cnc(-c2cccnc2)nc1-c1ccc(Cl)c(Cl)c1	ssDAF12 agonist 1.6
O=C(CSc1ccsc1[N+](=O)[O-])NCc1ccccc1	ssDAF12 agonist 0.9, hcDAF12 agonist 6.5
CCc1ccc(OCc2cnc(Cl)s2)cc1	DAX1 inh-1 4.4
COC(=O)c1ccc(NC(=O)c2ccc(OC(C)=O)c(OC)c2)cc1	DAX1 inh-2 4.0
OC(c1cccs1)(c1cccs1)C1C[N+]2(CF)CCC1CC2 (centres undefined)	hcDAF12 agonist 5.8
